# Out of some 1,100 compounds screened, about 390 (35%) were called active. Not shown: some 30% with an inconclusive outcome. The list shows a part of the results. A number with no mark means an inactive call. Calls follow the shape of the dose curve; as a rule, active = well fitted inhibition curve with a large enough effect; inconclusive = small, poorly fitted or top-dose-only effect; inactive = flat fitted curve, though single readings scatter.
# Target: Luciferin 4-monooxygenase (Photinus pyralis) (UniProt P08659)
# Assay: qHTS of Nrf2 Activators: Hit Validation in Secondary FLuc Assay; also: nearly all actives have a fitted effect of over 65% in size
# Conditions: firefly luciferase inhibition counter-screen, luminescence; series mostly up to 57.5 µM; activity, negative = inhibition: at the top concentration
# Summary of the method: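 Counter-screen on purified firefly luciferase with ATP and D-luciferin at Km concentrations; compounds flagged if they inhibit the enzyme, indicating possible reporter stabilization rather than ARE activation.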
# % is scaled to controls: 0 for no effect and ±100 for the full control effect; potency is read from the fitted curve at half-maximal effect.
Structure (SMILES),Potency,"activity, negative = inhibition [%]"
S=c1[nH]nc(-c2ccc(Cl)cc2)n1/N=C/C=C/c1ccco1,10.7 µM (active),–
O=C1/C(=C\c2ccc(Cl)cc2)CCC1CNc1ccc(Cl)cc1 (stereo not given),19 µM (active),–
Cn1c(=O)c2nc(NCc3ccccc3)sc2n(C)c1=O,–,5.85
COc1cc(OC)c(NC(=O)c2ccco2)cc1Cl,–,-28.1
O=C(Nc1cc(-c2nc3cc(Cl)ccc3o2)ccc1Cl)c1ccco1,6.01 µM (active),–
O=C(Nc1ccc(OC(F)F)cc1)c1ncc(Cl)c(Cl)c1Cl,–,-17.4
COc1ccc(NC(=O)CSc2ccc(-c3ccco3)nn2)c(OC)c1,3.38 µM (active),–
N#Cc1c(-c2ccco2)cc(-c2ccc(F)cc2)nc1N,5.36 µM (active),–
COc1cc(OCc2ccccc2)c(C(=O)/C=C/c2ccc3c(c2)OCO3)c(OC)c1OC,–,2.26
O=C(NC(=S)Nc1cc(C(F)(F)F)ccc1Cl)c1ccccc1,–,-18.4
COc1cc(/C=N/Nc2ccccn2)cc(OC)c1O,2.13 µM (active),–
O=C(CCCc1ccccc1)Nc1cccc([N+](=O)[O-])c1,7.57 µM (active),–
COCCNC(=O)c1ccc(-n2c(-c3ccccc3)cc3c2CCC(C)C3)cc1 (stereo not given),–,-5.53
COC(=O)c1ccccc1NC(=O)c1cccs1,–,-1.86
CCOC(=O)N1CCc2c(sc3c2C(=O)NC(c2ccccc2)N3)C1 (stereo not given),6.75 µM (active),–
O=C(CCN1C(=O)c2cccc3cccc(c23)C1=O)Nc1ccon1,–,-23.6
CC1Sc2n(c3ccccc3[n+]2C)N=C1c1ccccc1 (stereo not given),–,-0.681
O=c1oc2ccc(Br)cc2cc1-c1nc2ccccc2o1,–,-2.54
O=C(Nc1nccc(-c2cccs2)n1)c1cccs1,10.7 µM (active),–
Cc1cc(C)c(C#N)c(OCC(=O)c2ccc(Br)cc2)n1,–,-2.59
CCn1c(=O)oc2cc(NC(=O)CCl)ccc21,–,1.74
O=[N+]([O-])c1cccc(-c2nnc(-c3ccccc3)o2)c1,2.39 µM (active),–
COc1ccc(C(C)=O)cc1OCc1ccccc1,–,2.24
O=C(O)c1ccc(/C=C2\COc3ccccc3C2=O)cc1,9.53 µM (active),–
O=C(Nc1cccc([N+](=O)[O-])c1)c1[nH]ncc1Cl,9.53 µM (active),–
O=C(Nc1ccccn1)c1csc2c1CCCC2,3.01 µM (active),–
O=C(NCc1ccco1)c1cccnc1-c1nc2ccccc2s1,10.7 µM (active),–

Structure (SMILES),Potency,"activity, negative = inhibition [%]"
O=C(N/N=C/c1ccsc1)c1ccc2ccccc2n1,10.7 µM (active),–
O=c1cc(-c2ccco2)nc(SCc2cccc(Cl)c2)[nH]1,–,-23.2
Cc1cc(CNC(=O)c2cccc([N+](=O)[O-])c2)c2ccccc2n1,–,9.05
CCOc1ccccc1NS(=O)(=O)c1c(C(=O)OC)sc2cccc(F)c12,–,2.09
Fc1ccccc1-c1nc(-c2ccc(Cl)cc2)no1,0.478 µM (active),–
Cc1nc(NCc2ccco2)nc2c1C(=O)CC(C)C2 (stereo not given),–,3.45
CCOc1ccsc1C(=O)NNC(=O)c1ccco1,–,4.68
N/C(=N\OC(=O)c1cc(Cl)ccc1Cl)c1cccnc1,4.78 µM (active),–
O=[N+]([O-])c1ccc(/C=N/N=C/c2ccc([N+](=O)[O-])o2)o1,–,3.61
COC(=O)c1ccc2nc(-c3cccc(Cl)c3)c(Cc3ccccc3OC)n2c1,15.1 µM (active),–
COC(=O)c1c(NC(=O)c2ccccc2)sc(C(N)=O)c1C,–,-0.933
CC1(O)c2ccccc2C(=O)N1CCc1ccccc1F (stereo not given),6.75 µM (active),–
Fc1cccc(Cc2c(-c3ccco3)nc3ccc(Br)cn23)c1,5.36 µM (active),–
O=C(CC(=O)c1ccccn1)c1ccccc1,5.36 µM (active),–
O=C(/C=C/Nc1ccc(F)cc1)c1cccs1,0.19 µM (active),–
COc1ccc(/C(N)=N/OC(=O)c2cccc([N+](=O)[O-])c2)cc1,1.51 µM (active),–
Cc1c(Nc2nc3ccccc3n3cnnc23)cccc1[N+](=O)[O-],–,0.0637
S=c1[nH]nc(-c2ccco2)n1/N=C/c1ccccc1,–,-27.4
Cc1ccc(C)c(NC(=S)c2nc3ccccc3s2)c1,10.7 µM (active),–
O=C1C2C(C(=O)N1/N=C/c1ccc([N+](=O)[O-])o1)C1C=CC2C12CC2 (stereo not given),–,-17.2
CCCn1nc([N+](=O)[O-])c(C(C#N)c2nc3ccccc3s2)c(Cl)c1=O (stereo not given),12 µM (active),–
COc1ccc(-c2csc3nc(-c4cccnc4)nc(Cl)c23)cc1OC,12 µM (active),–
Cc1ccc2cccnc2c1NC(=S)NC(=O)c1ccccc1,15.1 µM (active),–
Cc1ccc(CNC(=O)c2sccc2-n2cccc2)cc1,–,-11.8
Cc1ccc(S(=O)(=O)c2nc(S(C)(=O)=O)sc2N2CCOCC2)cc1,–,7.7
N/C(=N\OC(=O)c1ccccc1Cl)c1ccncc1,4.78 µM (active),–
Cc1ccc2nc(N(CCN(C)C)C(=O)/C=C/c3cccs3)sc2c1,–,-22.7

Structure (SMILES),Potency,"activity, negative = inhibition [%]"
Cc1cc(=O)oc2c(C(=O)/C=C/c3ccccc3)c(O)ccc12,–,2.7
CCn1c(=NC(=O)c2ccco2)sc2cccc(F)c21,6.01 µM (active),–
Nc1ccc(S(=O)(=O)Nc2nccc(/C=C/c3cccc(Br)c3)n2)cc1,–,-23.3
O=[N+]([O-])c1ccc(/C=C/c2ccc3cccc([N+](=O)[O-])c3n2)cc1,–,-23.3
c1ccc(-c2nnc(-c3ccccc3)o2)cc1,1.9 µM (active),–
CCN1C(=O)/C(=C\c2ccco2)C(C(=O)OC)=C1C,–,-1.69
c1ccc(-c2ccc3c(c2)NC(C2Nc4cc(-c5ccccc5)ccc4O2)O3)cc1 (stereo not given),–,1.75
C/C(=N\NC(=O)COc1ccccc1[N+](=O)[O-])c1cccs1,9.53 µM (active),–
Cn1c(=O)oc2cc(NC(=O)CCl)ccc21,–,6.28
Cc1cc(C)c(-n2c(SCCS(=O)(=O)c3ccc(F)cc3)n[nH]c2=O)c(C)c1,–,3.41
O=c1nc2c(-c3ccccc3F)n[nH]n2c2ccccc12,7.57 µM (active),–
O=C(/C=C/c1ccco1)NCC(=O)N/N=C/c1ccc(Cl)cc1,–,-29.4
O=S(=O)(c1ccc(F)cc1)c1snnc1-c1ccccc1,–,-23.6
CSc1ccc(-c2cc(=O)c3ccccc3o2)cc1,1.2 µM (active),–
Cc1ccccc1/C=C1\C(=O)Nc2ccc(F)cc21,–,-16.3
O=C(N=Nc1c(O)[nH]c2ccc(Br)cc12)c1ccco1,10.7 µM (active),–
Cc1ccc(Cc2c(-c3ccco3)nc3c4ccccc4ccn23)cc1,0.239 µM (active),–
Cc1cc(C)c(C#N)c(OCC(=O)c2ccccc2)n1,–,4.68
COc1cc(-c2noc(-c3cccs3)n2)cc(OC)c1OC,–,-29
c1ccc(N2CC3COc4ccccc4C3=N2)cc1 (stereo not given),4.26 µM (active),–
CCn1nc(C)c(Br)c1-c1nc(-c2cccc(C)c2)no1,–,-25.7
O=C(CCS(=O)(=O)c1ccccc1)Nc1nc(-c2ccccn2)cs1,–,-28.2
O=C(CSc1nnc2c(n1)[nH]c1ccccc12)NCc1ccco1,19 µM (active),–
Cc1nc(C)c(C(=O)N/N=C/c2ccco2)s1,–,-9.17
CCOc1c(Br)cc(C(N)=O)cc1OCc1ccccc1,–,0.994
O=[N+]([O-])c1ccccc1S(=O)c1ccccc1[N+](=O)[O-],–,5.65
S=c1[nH]nc(-c2ccco2)n1/N=C/C(Cl)=C/c1ccccc1,13.5 µM (active),–

Structure (SMILES),Potency,"activity, negative = inhibition [%]"
COc1ccc(C2NC(=S)NC3=C2CCCC3=C2SCCS2)cc1 (stereo not given),–,-29.4
Cc1sc2c(c1C)C(=O)NC(c1ccccc1F)N2 (stereo not given),2.39 µM (active),–
Cc1nn(-c2cccc(C(F)(F)F)c2)c(=O)c2ccccc12,–,-29.2
Cc1cc(C)n(-c2nc3ccccc3c(=O)n2OCc2ccc(F)cc2)n1,–,-3.71
COc1ccc(O)c(-c2cc(-c3ccccc3Cl)[nH]n2)c1,6.01 µM (active),–
Brc1ccccc1C1N=C(c2ccccc2)NO1 (stereo not given),1.35 µM (active),–
Cc1ccc(-c2nc3cccnc3s2)cc1NC(=O)c1ccco1,8.49 µM (active),–
COc1ccc2oc3ccccc3c(=O)c2c1,8.49 µM (active),–
Cc1ccc(Cn2c(/C=C/c3ccco3)nc3ccccc32)cc1,6.01 µM (active),–
COc1ccc2c(c1)Cc1c-2cc(Br)c(N)c1Br,–,-19.8
O=C(CSc1nccc(-c2cccs2)n1)Nc1cccc(Cl)c1Cl,–,-6.99
N#C/C(=C\C=C\c1ccccc1[N+](=O)[O-])C(=O)NC1CCCCC1,–,-27.7
O=C1/C(=C/c2ccccc2)CCc2ccc(Cl)nc21,10.7 µM (active),–
O=C1S/C(=C\C=C\c2ccco2)C(=O)N1c1ccc(O)cc1,9.53 µM (active),–
Cn1c(/N=C(\N)c2ccccc2)nc2ccccc21,1.35 µM (active),–
COC(=O)c1cc2c(s1)-c1cc(F)ccc1OC2,–,-13.2
COc1ccc(Cl)cc1C(=O)NC(=S)Nc1nc(C)cc(C)n1,–,-3.81
O=C1S/C(=C\C=C\c2ccco2)C(=O)N1c1ccccc1,6.75 µM (active),–
COc1cccc(-c2nc(-c3ccccc3)no2)c1,0.151 µM (active),–
O=C(Oc1cccc(-c2cnc3ccccc3n2)c1)c1ccco1,10.7 µM (active),–
COc1ccccc1C=Cc1ccnc2ccccc12,5.36 µM (active),–
N#CC1=C(N)Oc2c(ccc3ccccc23)C1c1ccsc1 (stereo not given),16.9 µM (active),–
O=C(Nc1nnc(-c2ccccc2F)s1)Nc1ccccc1F,–,-21.5
CN(N=Cc1ccccc1O)c1ccc2ccccc2n1,0.849 µM (active),–

# — PubChem BioAssay AID651597 (National Center for Advancing Translational Sciences (NCATS), 2012)
